This is a sample that favours compounds with a hit; in the whole collection about 6.8% have one here.
KB-V1 MDR tox: KB-V1 MDR subline cytotoxicity; KB-V1 MDR cells viability, CellTiter-Glo, 72 h; Potency, µM (titrated, usually from 46.1 µM), actives largely listed as cytotoxic; 400,000 tested, 3.4% active; also: % is scaled to controls: 0 for no effect and ±100 for the full control effect; nearly all actives have a fitted effect of over 60% in size
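Cytotoxicity toward P-gp-expressing KB-V1 cells was determined as loss of CellTiter-Glo luminescence after 72 h at 37 degrees C. Compounds were tested in quantitative HTS format across a concentration range, with curves fitted to normalized data.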
KB-3-1 tox: kills parental KB-3-1 adenocarcinoma cells | KB-3-1 viability, CellTiter-Glo ATP luminescence, 72 h | Potency, µM (top dose mostly 46.1 µM), usual class: cytotoxic | 400,000 tested, 1.4% active; also: % is scaled to controls: 0 for no effect and ±100 for the full control effect; nearly all actives have a fitted effect of over 60% in size
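Luminescent ATP read-out (CellTiter-Glo) measures survival of drug-naive KB-3-1 cells after 72 h compound exposure at 37 °C. Titration series was screened from lowest to highest concentration, with DMSO vehicle plates as background controls.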
SW480 rerep: DNA re-replication induction in SW480 cells | SW480 DNA re-replication, Hoechst DNA content imaging, 48 h | Potency, µM (doses to about 46.1 µM), for the others: at the highest dose re-replication activation, most hits filed as activators | 340,000 tested, 1.8% active; also: % of control where 0% means no effect; nearly all actives have a fitted effect of over 55% in size
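Image-based DNA-content assay: after two days of treatment, nuclei were labelled with the DNA dye Hoechst and imaged, and hits were compounds raising the count of nuclei showing high fluorescence intensity.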
MCF10A rereplic: induces DNA re-replication in MCF 10a normal breast cells; Potency, µM (series often up to 46.1 µM), for the others: at the highest dose activity, positive = re-replication, actives largely listed as activators; 350,000 tested, 2.9% active; MCF 10A DNA re-replication, Hoechst nuclear intensity, 48 h; also: % of control where 0% means no effect; nearly all actives have a fitted effect of over 50% in size
TSG101-PTAP inh: blocks PTAP/TSG101 interaction to inhibit HIV-1 budding. Q99816. Fluorescence polarization, FITC-PTAP peptide / Tsg101 binding. Potency, µM (doses to about 115 µM), without a hit: at the top dose activity change, negative = inhibition, hits mostly inhibitors. 340,000 tested, under 10 active; active = well fitted inhibition curve with a large enough effect in the main read-out, with a control signal flat, not every such curve was filed as active; inconclusive = small, poorly fitted or top-dose-only effect, or effect the other way, or a change in a side signal; inactive = no such curve, though single readings can be large or run the other way; also: % of control where 0% means no effect
Target sequence (Q99816 whole entry, looked up): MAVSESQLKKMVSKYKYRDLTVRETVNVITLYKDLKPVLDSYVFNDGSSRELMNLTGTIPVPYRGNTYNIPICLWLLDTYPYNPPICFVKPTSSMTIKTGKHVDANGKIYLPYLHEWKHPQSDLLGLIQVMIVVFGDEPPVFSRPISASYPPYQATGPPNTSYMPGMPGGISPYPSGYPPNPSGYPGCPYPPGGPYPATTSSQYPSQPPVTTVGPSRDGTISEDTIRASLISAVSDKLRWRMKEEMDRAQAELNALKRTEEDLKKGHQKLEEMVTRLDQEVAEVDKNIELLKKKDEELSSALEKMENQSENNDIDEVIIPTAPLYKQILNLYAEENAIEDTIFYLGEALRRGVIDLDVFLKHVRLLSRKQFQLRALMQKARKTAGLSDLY
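Tsg101 binding domain (10 uM final) was mixed with compound and a FITC-labeled PTAP peptide (50 nM final) in HEPES pH 7.5 buffer with NaCl, Tween 20, EDTA and TCEP; fluorescence polarization was read after 20 min at r.t.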
PINK1 expr mod: changes PINK1 expression; PINK1 immunofluorescence, high-content cytometry, 24 h; Potency, µM (series often up to 76.6 µM), for inactives: at the highest dose activation (PINK1 increase), actives largely listed as activators; 410,000 tested, 0.2% active; active = well fitted activation curve with a large enough effect; inconclusive = small, poorly fitted or top-dose-only effect; cell line not stated here; also: % of control where 0% means no effect; nearly all actives have a fitted effect of over 65% in size
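Measures PINK1 amount and localization on or inside mitochondria by immunofluorescence. Stable cells get compounds at 5 concentrations for 24 hours before fixation and staining; CCCP controls included.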
Numbers without * were called inactive; i = inactive; ? = inconclusive; nt = not tested or not shown; [ ] = remark or other dose. Unless noted, calls follow the shape of the dose curve; as a rule, active = well fitted curve in the direction sought with a large enough effect; inconclusive = small, poorly fitted or top-dose-only effect, or another doubt; inactive = no such curve, though single readings can be large; an effect the other way counts as inactive or inconclusive. Potency is read from the fitted curve at half-maximal effect.

SMILES	KB-V1 MDR tox	KB-3-1 tox	SW480 rerep	MCF10A rereplic	TSG101-PTAP inh	PINK1 expr mod
CCc1nnc(NC(=O)CSc2nnc(C)n2-c2ccc(C)cc2)s1	20.6µM*	i	-5.2%	2.2%	2.7%	5.3%
CCn1c(SCC(=O)Nc2ccc(C(C)=O)cc2)nc2nc3c(cc2c1=O)CCCC3	i	i	1.9%	?	-0.1%	9.3%[38.3 µM]
CCOc1ccc(CNC(=O)C2CCCN(S(=O)(=O)c3ccc4c(c3)CCCC(=O)N4)C2)cc1 (centres undefined)	i	?	nt	nt	nt	-0.1%
O=C(Cc1cccs1)Nc1nc(-c2ccccc2)cs1	16.4µM*	?	-2.6%	?	-4.2%	2.9%[38.3 µM]
Cc1ccc(NP(=O)(Nc2ccc(C)cc2)Nc2ccc(C)cc2)cc1	?	20.6µM*	?	20.6%	-9.1%	15.6%
Cc1cc(C)c(S(=O)(=O)N2CCN(C(=O)c3ccccc3OCc3c(C)noc3C)CC2)c(C)c1	7.31µM*	i	0.1%	10.3%	-0.5%	-0.5%
COCCNC(=O)/C(C#N)=C/c1c(N2CCN(C)CC2)nc2c(C)cccn2c1=O	i	i	20.6µM*	-6.1%	-2.8%	-1.1%
O=C(CCCc1ccccc1)NC1CC(=O)N(c2ccc(F)cc2)C1 (centres undefined)	nt	nt	nt	nt	nt	0.7%
COC(=O)c1c(OCc2ccccn2)cc(=O)n2c1CCN(Cc1ccc3nsnc3c1)CC2	nt	nt	nt	nt	nt	1.6%
COc1cc(N2N=C(c3ccccc3)CC2c2ccccc2)c(C=O)cc1C=O (centres undefined)	?	?	18.5%	?	0.8%	0.8%
Cc1ccc(CNc2nc(NCC3CC3)nc3ccsc23)c(C)c1	?	i	nt	nt	nt	?
COc1cc(C=O)ccc1OCCCOc1ccc([N+](=O)[O-])cc1	i	i	-4.0%	2.2%	-3.6%	1.8%
O=S(=O)(c1ccc2c(Cl)cccc2c1)N1CCN(c2nc(-c3cccs3)nc3ccccc23)CC1	nt	nt	nt	nt	nt	5.2%
Cc1cccc(NC(=O)N2CCC(CN3CCCCCC3)CC2)c1C	nt	nt	nt	nt	nt	0.4%
CC(C)CCCC(C)C1CCC2C3CC=C4CC(O)CC[C@@]4(C)C3CC[C@@]12C (some centres undefined)	nt	nt	nt	nt	nt	-0.6%
CCN(CC)S(=O)(=O)c1ccc(C(=O)OC2CCCCC2CN(C)C)cc1 (centres undefined)	i	i	?	0.103µM*	-7.1%	6.0%[38.3 µM]
O=C(OCc1cn(Cc2ccccc2)nn1)c1ccccc1	i	i	-4.9%	2.0%	-1.3%	5.8%
CCOc1ccc(Nc2sc(C(=O)c3cccc(OC)c3)c(N)c2S(=O)(=O)c2ccccc2)cc1	?	i	nt	nt	nt	-0.4%
O=C(COc1c(Br)cc(Br)c2cccnc12)N1CCCCC1	i	i	-9.3%	2.5%	-4.7%	5.4%
Cn1cnc([N+](=O)[O-])c1S(=O)(=O)c1ccc(Cl)cc1	i	i	?	9.2µM*	-3.7%	2.0%
COc1ccc(-c2cn[nH]c2-c2ccc(OCc3ccc([N+](=O)[O-])cc3)cc2O)cc1	3.66µM*	?	?	5.8µM*	0.1%	5.4%
CCn1c(C(=O)N2CCCC(C(=O)NCCc3ccc(C)cc3)C2)cc2sccc21 (centres undefined)	16.4µM*	?	?	?	-2.3%	nt
CCOC(=O)c1sc(NC(=O)c2ccc(OC(C)=O)cc2)nc1C	10.3µM*	?	14.8%	-0.2%	1.6%	8.1%
CC(/C=C/c1ccccc1F)=N\NC(=O)c1cccc(F)c1	20.6µM*	?	?	?	-1.3%	7.4%
O=c1oc2ccccc2cc1-c1nc2c(s1)CCc1ccccc1-2	i	i	20.6µM*	?	-0.7%	0.9%
SMILES	KB-V1 MDR tox	KB-3-1 tox	SW480 rerep	MCF10A rereplic	TSG101-PTAP inh	PINK1 expr mod
Cc1cccc(C)c1OCC(=O)N1CCC(c2nc3ccccc3o2)CC1	nt	nt	nt	nt	nt	0.2%
CCCC(=O)N1CCc2cc(OC)c(OC)cc2C1COc1ccc2c(C)cc(=O)oc2c1 (centres undefined)	i	i	nt	nt	nt	0.6%
CCOC(=O)C1=C(C)C(c2cccc(Oc3ccccc3)c2)NC(=S)N1 (centres undefined)	?	i	6.3%	?	-5.2%	1.5%
CC(C)n1ncc2c(C(=O)N3CCN(Cc4ccc(Cl)s4)CC3)cc(C3CC3)nc21	8.2µM*	?	5.3%	?	0.1%	10.7%
Cc1ccccc1OCCCSc1nc2ccccc2[nH]1	11.6µM*	?	4.0%	?	0.8%	?
Cc1ccc(S(=O)(=O)C(CNS(=O)(=O)c2ccc(F)c(C(F)(F)F)c2)c2ccco2)cc1 (centres undefined)	nt	nt	nt	nt	nt	0.5%
CCN(CC)c1ccc(S(=O)(=O)Nc2cc(Cl)ccc2Cl)cc1NC(=S)NC(=O)C1CCCC1	i	i	7.3%	11.6µM*	-1.7%	?
COc1ccccc1NC(=O)Cn1cnc2c(cnn2-c2ccc(C)c(C)c2)c1=O	13µM*	i	-7.3%	-3.3%	0.0%	?
CCOCCCN(Cc1ccco1)C(=O)c1cc2c(s1)-c1c(C)cccc1OC2	?	i	nt	nt	nt	13.5%
COc1cccc(Nc2ncc3nc(-c4cc(F)cc(F)c4)c(=O)n(CCC#N)c3n2)c1	nt	nt	nt	nt	nt	0.6%
CCOc1ccc(N/C(SCc2cccc([N+](=O)[O-])c2)=C(/C#N)C(N)=O)cc1	i	i	18.5%	?	0.7%	2.8%
O=C1CC(c2nc3ccccc3n2CCCOc2ccccc2)CN1c1ccc(F)cc1 (centres undefined)	i	?	nt	nt	nt	3.4%
C/C(=N\NC(=O)c1ccccc1C)c1ccc(NC(=O)c2cccs2)cc1	5.8µM*	i	?	-0.8%	-2.6%	9.1%
Cc1nc2cc(NC(=O)[C@@H]3C[C@@H](Sc4ccccn4)CN3Cc3cccc(F)c3)ccc2s1	nt	nt	nt	nt	nt	0.1%
CC(C)(C)c1ccc(-c2nc(-c3ccncc3)no2)cc1	16.4µM*	?	0.2%	?	0.3%	?
CCC1CCCCN1C(=O)CSc1nc2c([nH]c3ccccc32)c(=O)n1C (centres undefined)	23.1µM*	i	-4.2%	1.0%	-2.6%	2.9%[38.3 µM]
NC(=O)C1CCN(C(=O)c2cc(-c3ccc(Cl)s3)nc3ccccc23)CC1	i	i	18.4µM*	?	-10.0%	1.2%
Cc1cc(-c2nn3c(-c4ccccc4)nnc3s2)c2ccccc2n1	1.03µM*	?	7.9%	-1.7%	-12.0%	0.1%[38.3 µM]
Cc1cccc(N2CCN(C(=O)Cc3c(C(=O)O)c(C)cn3C)CC2C)c1 (centres undefined)	i	i	nt	nt	nt	-0.5%
O=C(CSc1nnc(Cc2ccccc2)n1Cc1ccco1)NC12CC3CC(CC(C3)C1)C2	i	i	0.5%	?	-7.1%	?
COCCCNc1ncnc2sc(C(=O)N3CCCCC3)c(C)c12	nt	nt	nt	nt	nt	-0.8%

Bioassay records as filed in PubChem BioAssay.
